# Unmarked numbers belong to inactive results. Active and inactive are the calls of the source.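 Rule for the calls: active = inhibition of at least 75% in the gel-based probe competition assay; inactive = inhibition below 75%.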
# Target: Platelet-activating factor acetylhydrolase (Mus musculus) (UniProt Q60963)
# Test: mouse pPAFAH inhibitors, late-stage follow-up, orthogonal assay, biochemical, gel-based competitive ABPP, fluorescence (AID 588474)
# Conditions: recombinant mouse pPAFAH, FP-Rh fluorescence, at 5 µM, active compounds read high
# Platelet-activating factor acetylhydrolase (Mus musculus), sequence (Q60963 whole entry, looked up): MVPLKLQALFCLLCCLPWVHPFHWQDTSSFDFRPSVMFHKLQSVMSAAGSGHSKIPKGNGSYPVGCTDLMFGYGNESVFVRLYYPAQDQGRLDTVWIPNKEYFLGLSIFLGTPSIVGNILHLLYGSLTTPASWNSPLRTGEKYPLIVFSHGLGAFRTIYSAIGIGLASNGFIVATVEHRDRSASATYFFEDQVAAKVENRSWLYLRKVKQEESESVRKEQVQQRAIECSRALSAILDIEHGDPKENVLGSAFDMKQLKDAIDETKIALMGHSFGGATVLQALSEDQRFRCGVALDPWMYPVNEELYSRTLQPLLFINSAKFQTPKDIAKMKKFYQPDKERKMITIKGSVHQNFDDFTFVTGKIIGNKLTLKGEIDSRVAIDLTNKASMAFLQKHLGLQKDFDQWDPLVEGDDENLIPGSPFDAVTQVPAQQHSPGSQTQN
row,Structure (SMILES),inhibition
1,O=C(Oc1ccc([N+](=O)[O-])cc1)N1CCC(N2CCCCC2)CC1,84% (active)
2,NCCc1ccc(S(=O)(=O)F)cc1,16%
3,CN(C)C(=O)Oc1noc2cc(Cl)ccc12,99% (active)
4,O=C(c1ccco1)c1cn(Cc2ccccc2Cl)c2ccccc12,9%
5,O=C(c1cccs1)c1cn(Cc2ccccc2Cl)c2ccccc12,43%
6,N#Cc1ccccc1Cn1cc(C(=O)c2cccs2)c2ccccc21,44%
7,CN1C[C@H](CNC(=O)OCc2ccccc2)C[C@@H]2c3cccc4c3c(cn4C)C[C@H]21,15%
8,Cc1cc(C(=O)CS(=O)(=O)c2ccccc2)cc(C)c1OC(=O)N(C)C,36%
9,N#Cc1ccccc1Cn1cc(C(=O)c2ccccc2F)c2ccccc21,8%
